Measurements published in PubChem BioAssay (NCI).
This is part of a sample that, as a whole, favours compounds with a hit. Of some 83,000 tested, about 20% had one in any assay.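 Step 1: grow cells in 96-well plates. Step 2: add test compound at a single concentration. Step 3: incubate 48 h. Step 4: record percent growth.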 Active and inactive are the calls of the source. The calls were made as follows: active = growth percent below 10; inactive = the rest.

Assays:
Test in all cases: NCI-60 one-dose screen, 48 h (100 = growth as untreated, 0 = no growth, -100 = all killed)
Conditions in all cases: 10 µM unless noted
[1] = system: DU-145 prostate
[2] = system: K-562 leukemia
[3] = system: MALME-3M melanoma
[4] = system: MDA-MB-231 breast
[5] = system: RXF 393 renal
[6] = system: SF-268 CNS
[7] = system: SF-295 CNS
[8] = system: SF-539 CNS
[9] = system: UACC-257 melanoma
[10] = system: M14 melanoma
[11] = system: HCT-15 colon
[12] = system: HT29 colon
[13] = system: SNB-19 CNS
[14] = system: PC-3 prostate
[15] = system: SK-MEL-5 melanoma
[16] = system: UACC-62 melanoma
[17] = system: LOX IMVI melanoma
[18] = system: SK-MEL-28 melanoma
[19] = system: U251 CNS
[20] = system: SNB-75 CNS

Measured: growth

Brc1cccc(-c2cc(-c3ccc4c(c3)OCCO4)[nH]n2)c1
inactive: [1] 21% [25 µM] | [2] 14.7% [25 µM] | [3] 49.1% [25 µM] | [4] 33.4% [25 µM] | [6] 50.5% [25 µM] | [9] 62.4% [25 µM] | [10] 20.9% [25 µM] | [11] 15.9% [25 µM] | [13] 34% [25 µM] | [14] 26.3% [25 µM] | [15] 10% [25 µM] | [16] 36.8% [25 µM] | [17] 34% [25 µM] | [18] 59.7% [25 µM]
active: [5] -18.6% [25 µM] | [7] 0.112% [25 µM] | [8] -14.1% [25 µM] | [12] 1.56% [25 µM]

OC(c1cccc(C(F)(F)F)c1)c1cnccc1NC1CCCCCC1 (stereo not given)
active: [2] 3.23% | [3] -77.7% | [10] -21.8% | [11] 8.21% | [12] -6.41% | [15] -68.2% | [17] -18.7% | [18] -12.9%
inactive: [1] 71.6% | [4] 10.6% | [5] 32.3% | [6] 60.5% | [7] 14.2% | [8] 74.2% | [9] 39.5% | [13] 69.3% | [14] 22.4% | [16] 55%

COc1ccc(C/C(C)=C(\c2ccc(Cl)cc2)c2ccc(OCCN3CCCCCC3)cc2)cc1
inactive: [1] 106% | [2] 20.7% | [3] 104% | [4] 99.9% | [5] 93.1% | [6] 88.4% | [7] 100% | [8] 90.8% | [9] 94.7% | [10] 90.2% | [11] 43.1% | [12] 15.7% | [13] 84.6% | [19] 64.5% | [14] 69.2% | [15] 80% | [17] 90%

O=C(CN1CCN(c2cc3c(cc2F)c(=O)c(C(=O)N/N=C/c2ccccc2)cn3C2CC2)CC1)N/N=C\c1ccccc1
inactive: [1] 90.4% | [2] 56.6% | [3] 120% | [4] 70.3% | [5] 72.7% | [6] 72.5% | [7] 74.8% | [8] 76.2% | [9] 99% | [10] 74.1% | [11] 53.9% | [12] 73.4% | [13] 74% | [19] 83.7% | [15] 83% | [16] 71.4% | [17] 72.6% | [18] 88.9%

COc1ccc(S(=O)(=O)NCCCNc2nccc(-c3c(-c4cccc(N)c4)nc4sccn34)n2)cc1
active: [4] -61.7%
inactive: [1] 92.1% | [2] 69.7% | [3] 103% | [5] 96.1% | [6] 87.6% | [7] 102% | [8] 101% | [9] 113% | [10] 80.8% | [11] 89.2% | [12] 59.7% | [13] 110% | [15] 81.3% | [16] 53% | [17] 96.4% | [18] 93.1%

COc1ccc(/C=N\NC(=O)CN2CCN(c3cc4c(cc3F)c(=O)c(C(=O)N/N=C/c3ccc(OC)cc3)cn4C3CC3)CC2)cc1
inactive: [1] 91.6% | [2] 71.7% | [3] 85.2% | [4] 85.7% | [5] 83.3% | [6] 76.7% | [7] 91.3% | [8] 83% | [9] 91.6% | [10] 92.1% | [11] 76.6% | [12] 90.2% | [13] 86.2% | [19] 95% | [14] 71.9% | [15] 72.2% | [16] 83.3% | [17] 90.1% | [18] 93.9%

Cc1cc(N/N=C/c2nc(-c3ccc(Cl)cc3)oc2C)c2cc(Br)ccc2n1
inactive: [1] 31.9% | [4] 70.4% | [5] 98.6% | [6] 68.5% | [7] 105% | [8] 87.3% | [9] 101% | [10] 40.6% | [13] 41.6% | [14] 80.2% | [15] 91.9%
active: [2] 0% | [3] 7.27% | [11] -20.3% | [12] -45.8% | [17] -43.4%

COc1ccc(-n2cc(-c3ccccc3)c3c(SCC(=O)N/N=C/c4ccc([N+](=O)[O-])cc4)ncnc32)cc1
inactive: [1] 114% | [2] 110% | [3] 110% | [4] 102% | [5] 113% | [6] 98.5% | [7] 105% | [8] 97.9% | [9] 107% | [10] 108% | [11] 108% | [12] 114% | [13] 99.7% | [14] 96.4% | [15] 100% | [16] 97.5% | [17] 94.2% | [18] 110%

O=[N+]([O-])c1cccc(-c2nc3sccn3c2-c2ccnc(NCCNS(=O)(=O)c3ccc(C(F)(F)F)cc3)n2)c1
active: [15] -14%
inactive: [1] 48.5% | [2] 21.8% | [3] 41.1% | [4] 60.2% | [5] 56% | [6] 39.8% | [7] 37.4% | [8] 74.5% | [9] 49.1% | [10] 37.8% | [11] 26.7% | [12] 40% | [13] 61.4% | [14] 17% | [16] 13.2% | [17] 30.4% | [18] 58.8%

NS(=O)(=O)c1ccc(-n2ncc3c(=O)[nH]c(CN4CCN(c5cc6c(cc5F)c(=O)c(C(=O)O)cn6C5CC5)CC4)nc32)cc1
inactive: [1] 110% | [2] 95.8% | [3] 105% | [4] 85.8% | [5] 98.2% | [6] 91.6% | [7] 91.8% | [8] 97% | [9] 105% | [10] 92.9% | [11] 89.7% | [12] 101% | [13] 94.9% | [19] 102% | [15] 96.7% | [16] 74% | [17] 97.2%

CCCCCCCCCCCCCCCCCCNC(=O)[C@H]1CSC(c2ccc(OC)c(F)c2)N1 (stereo not given in full)
inactive: [1] 67.1% | [7] 87.5% | [9] 70.3% | [11] 71% | [13] 65.1% | [14] 54.2% | [15] 23.8% | [17] 30.1%
active: [2] 0.509% | [3] -57.4% | [4] -42.8% | [5] -34% | [6] -61% | [8] -15.1% | [10] -76.7% | [12] 8.84% | [16] -86.5% | [18] -74.5%

O=C(Cc1ccccc1)c1ccc(Cl)cc1
inactive: [1] 119% | [2] 123% | [3] 105% | [4] 103% | [5] 121% | [6] 111% | [7] 103% | [8] 107% | [10] 101% | [11] 97.1% | [12] 115% | [20] 95.9% | [19] 99.5% | [14] 116% | [15] 103% | [16] 93.2% | [17] 102% | [18] 114%

COc1ccccc1/C=C(/C(=O)c1ccccc1)c1ccccc1
inactive: [1] 110% | [2] 86.6% | [3] 135% | [4] 98.6% | [5] 105% | [6] 97.8% | [7] 104% | [8] 106% | [9] 93.4% | [10] 101% | [11] 93.4% | [13] 90.8% | [14] 92.2% | [15] 99.1% | [16] 82.4% | [17] 87.8% | [18] 108%

COc1ccc2nc3cc(Cl)ccc3c(N3CCN(c4ccnc(N5CCN(C)CC5)n4)CC3)c2c1
active: [1] 3.84% | [2] -36.1% | [11] -23.2% | [12] -69.4% | [17] -62.5%
inactive: [3] 83.8% | [4] 28.3% | [5] 10.5% | [6] 52.8% | [7] 93.9% | [9] 90.7% | [10] 58.5% | [20] 90.6% | [13] 94.5% | [19] 46.1% | [14] 63.4% | [15] 84.7% | [16] 94.1%

CCN(CC)c1ccc(/C=C/C2=[N+](C)c3ccccc3C2(C)C)cc1
inactive: [1] 14.3% | [2] 28.3% | [3] 19% | [5] 33.7% | [6] 17% | [8] 14.7% | [10] 22.4% | [11] 41.1% | [12] 10.7% | [20] 26.4% | [19] 13.8% | [16] 16% | [17] 13.3% | [18] 42.9%
active: [4] 7.79% | [7] -19% | [14] 5.82% | [15] -71.3%
